In PubChem BioAssay AID588689 (Southern Research Specialized Biocontainment Screening …, 2011):
Hit rate of the full screen: of about 340,000 compounds, about 1,000 (0.29%) were called active. No stated cut-off is given here; in the data, inconclusive means inhibition above about 29% without an active follow-up result; inactive means below that. These entries were drawn from the full list. Potency and affinity values are given separately.

molecular target: Genome polyprotein (Dengue virus type 2 (strain 16681-PDK53)) (UniProt P29991); assay: flavivirus cap methylation enzyme inhibition – biochemical, confirmation dose response, primary screen (AID 588689); settings: Dengue-2 NS5 methyltransferase capping enzyme assay, at 25 µM, hits give high values
Sequence (P29991 whole entry, looked up): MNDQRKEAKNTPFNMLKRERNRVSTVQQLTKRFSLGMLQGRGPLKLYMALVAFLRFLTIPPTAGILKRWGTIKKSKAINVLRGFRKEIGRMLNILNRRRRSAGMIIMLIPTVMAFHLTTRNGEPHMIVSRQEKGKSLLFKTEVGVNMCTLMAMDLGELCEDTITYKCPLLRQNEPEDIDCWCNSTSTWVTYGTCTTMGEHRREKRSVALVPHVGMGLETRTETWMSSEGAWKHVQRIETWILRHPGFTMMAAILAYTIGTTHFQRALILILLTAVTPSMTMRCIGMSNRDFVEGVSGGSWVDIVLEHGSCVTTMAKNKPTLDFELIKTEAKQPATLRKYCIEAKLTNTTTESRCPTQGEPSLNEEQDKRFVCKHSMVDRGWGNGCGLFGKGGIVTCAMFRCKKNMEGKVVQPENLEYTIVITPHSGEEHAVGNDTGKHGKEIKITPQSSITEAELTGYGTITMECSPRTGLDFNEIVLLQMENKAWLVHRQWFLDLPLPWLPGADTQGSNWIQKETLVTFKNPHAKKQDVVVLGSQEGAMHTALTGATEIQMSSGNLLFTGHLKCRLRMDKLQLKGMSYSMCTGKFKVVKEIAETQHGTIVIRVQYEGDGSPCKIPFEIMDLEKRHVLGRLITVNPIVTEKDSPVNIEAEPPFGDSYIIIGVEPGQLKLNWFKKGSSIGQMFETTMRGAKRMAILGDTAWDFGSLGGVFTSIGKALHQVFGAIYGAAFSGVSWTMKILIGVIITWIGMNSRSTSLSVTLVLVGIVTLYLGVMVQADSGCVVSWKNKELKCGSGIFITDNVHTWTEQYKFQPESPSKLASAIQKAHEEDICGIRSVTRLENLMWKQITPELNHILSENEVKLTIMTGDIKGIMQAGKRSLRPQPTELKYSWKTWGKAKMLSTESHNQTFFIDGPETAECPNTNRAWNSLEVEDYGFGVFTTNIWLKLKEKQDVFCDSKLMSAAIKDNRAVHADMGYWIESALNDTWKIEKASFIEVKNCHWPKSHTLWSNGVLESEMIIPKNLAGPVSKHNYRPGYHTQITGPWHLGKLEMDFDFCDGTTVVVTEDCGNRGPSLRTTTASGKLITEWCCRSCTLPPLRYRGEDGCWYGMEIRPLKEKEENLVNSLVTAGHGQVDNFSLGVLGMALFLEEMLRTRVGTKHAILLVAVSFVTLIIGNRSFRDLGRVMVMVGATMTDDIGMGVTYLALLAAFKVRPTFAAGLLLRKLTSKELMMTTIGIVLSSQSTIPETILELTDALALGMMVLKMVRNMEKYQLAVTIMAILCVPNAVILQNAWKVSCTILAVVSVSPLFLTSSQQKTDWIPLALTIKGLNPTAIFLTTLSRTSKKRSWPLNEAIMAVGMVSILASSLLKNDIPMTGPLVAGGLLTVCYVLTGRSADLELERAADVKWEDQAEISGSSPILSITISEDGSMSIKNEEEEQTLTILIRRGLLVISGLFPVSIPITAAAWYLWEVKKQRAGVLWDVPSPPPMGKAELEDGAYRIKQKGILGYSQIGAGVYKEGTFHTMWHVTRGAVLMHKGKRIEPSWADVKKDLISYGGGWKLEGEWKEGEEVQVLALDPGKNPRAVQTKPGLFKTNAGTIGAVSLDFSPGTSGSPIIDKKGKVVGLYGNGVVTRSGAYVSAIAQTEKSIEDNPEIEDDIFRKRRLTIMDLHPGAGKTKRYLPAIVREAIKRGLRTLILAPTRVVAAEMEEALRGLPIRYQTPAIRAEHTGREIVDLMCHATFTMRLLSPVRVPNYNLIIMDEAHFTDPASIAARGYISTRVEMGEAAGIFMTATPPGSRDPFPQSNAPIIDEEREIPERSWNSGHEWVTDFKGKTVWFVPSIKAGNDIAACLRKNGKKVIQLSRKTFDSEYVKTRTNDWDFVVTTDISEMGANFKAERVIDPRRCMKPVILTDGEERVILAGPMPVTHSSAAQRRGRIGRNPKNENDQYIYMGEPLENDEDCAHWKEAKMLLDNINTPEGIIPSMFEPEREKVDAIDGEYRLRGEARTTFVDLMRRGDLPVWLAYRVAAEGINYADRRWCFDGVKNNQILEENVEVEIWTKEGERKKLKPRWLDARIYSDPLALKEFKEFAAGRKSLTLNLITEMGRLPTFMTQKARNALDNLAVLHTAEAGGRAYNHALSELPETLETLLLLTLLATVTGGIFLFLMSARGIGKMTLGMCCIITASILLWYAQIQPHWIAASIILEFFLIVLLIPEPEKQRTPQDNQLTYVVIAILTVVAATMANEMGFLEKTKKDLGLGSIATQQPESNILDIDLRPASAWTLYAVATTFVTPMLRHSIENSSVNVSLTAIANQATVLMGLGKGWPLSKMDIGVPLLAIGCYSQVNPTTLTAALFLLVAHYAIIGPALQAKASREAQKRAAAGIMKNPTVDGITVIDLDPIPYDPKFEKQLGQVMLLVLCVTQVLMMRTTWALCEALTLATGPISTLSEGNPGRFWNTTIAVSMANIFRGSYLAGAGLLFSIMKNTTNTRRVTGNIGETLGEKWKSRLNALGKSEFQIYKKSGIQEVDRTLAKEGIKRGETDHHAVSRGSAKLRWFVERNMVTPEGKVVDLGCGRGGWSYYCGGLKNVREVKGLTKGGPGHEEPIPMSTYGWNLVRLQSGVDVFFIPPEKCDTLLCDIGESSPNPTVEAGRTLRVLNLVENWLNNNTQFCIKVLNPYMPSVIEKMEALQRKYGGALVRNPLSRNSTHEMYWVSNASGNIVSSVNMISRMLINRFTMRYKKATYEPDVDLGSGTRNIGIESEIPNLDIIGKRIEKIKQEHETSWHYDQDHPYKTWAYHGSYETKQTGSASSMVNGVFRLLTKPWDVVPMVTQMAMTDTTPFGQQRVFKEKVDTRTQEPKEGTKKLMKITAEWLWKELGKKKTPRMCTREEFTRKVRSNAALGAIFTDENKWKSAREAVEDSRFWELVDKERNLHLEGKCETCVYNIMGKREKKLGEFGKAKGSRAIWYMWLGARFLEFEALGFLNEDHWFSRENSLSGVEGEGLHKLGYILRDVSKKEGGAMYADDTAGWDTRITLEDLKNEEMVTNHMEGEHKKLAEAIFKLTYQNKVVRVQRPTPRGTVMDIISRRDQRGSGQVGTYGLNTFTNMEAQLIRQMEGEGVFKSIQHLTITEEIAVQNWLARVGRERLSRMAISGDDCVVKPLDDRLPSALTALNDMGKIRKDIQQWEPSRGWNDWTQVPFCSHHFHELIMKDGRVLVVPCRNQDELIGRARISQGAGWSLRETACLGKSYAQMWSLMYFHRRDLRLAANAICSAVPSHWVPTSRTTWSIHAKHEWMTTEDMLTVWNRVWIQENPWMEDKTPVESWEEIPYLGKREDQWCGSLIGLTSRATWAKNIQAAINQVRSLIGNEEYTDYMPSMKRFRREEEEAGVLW

inhibition, inactive:
O=C(C[C@@H]1C/C=C\C[C@H](Cc2ccc(F)cc2)C(=O)OCCNC1=O)N[C@H](CO)Cc1ccccc1 -4.01%, O=[N+]([O-])c1ccc(O)c(C=Nc2ccc3c(c2)OCCO3)c1 2.55%, O=[N+]([O-])c1cc(Br)cc(C=Nc2ccc3c(c2)OCO3)c1O 17.9%, O=C(O)c1ccc(NC2OC[C@@H](O)[C@H](O)[C@H]2O)cc1 (some centres undefined) 1.47%, CC(=O)Nc1ccc(S(=O)(=O)NC2CC(=O)N(c3ccc(C)c(C)c3)C2)cc1 (centres undefined) -8.06%, CCCCn1c(N)c(N(CCC(C)C)C(=O)CCCc2nc3ccccc3s2)c(=O)[nH]c1=O 0.96%, CCSc1nc(O)c(C2OC(=O)c3c2ccc(OC)c3OC)c(=O)n1-c1ccccc1 (centres undefined) -0.81%, CCCSc1nc(O)c(C2OC(=O)c3c2ccc(OC)c3OC)c(=O)n1C (centres undefined) 4.42%, Cc1ccc(CNC(=O)Cn2c(=O)c3sccc3n(Cc3ccc([N+](=O)[O-])cc3)c2=O)cc1 -4.46%, COc1cc2c(cc1C1C(C#N)=C(N)OC3=C1C(=O)CC(C)(C)C3)OCO2 (centres undefined) 2.7%, COc1ccc(C(C(=O)NC(C)(C)C)N(C(=O)CNC(=O)c2cccs2)c2cccnc2)cc1OC (centres undefined) 0.81%, CCN(CCCNC(=O)C1CCN(S(=O)(=O)CC)CC1)c1ccccc1 0%, CCOC(=O)C1CCN(c2c(NCCCN(CC)c3ccccc3)c(=O)c2=O)CC1 -1.39%, N#Cc1c(NC(=O)C(=O)NCCCN2CCOCC2)sc2c1CCC2 -10.5%, COc1cccc(COC(=O)c2c(C)nn(-c3ccccc3)c2Cl)c1OC -1.3%, COc1ccc(C(c2c(C)n(C)n(-c3ccccc3)c2=O)c2c(C)n(C)n(-c3ccccc3)c2=O)c(OC)c1OC 4.27%, O=C(CC1(CC(=O)N2CCOCC2)CCCC1)Nc1ccccc1 1.1%, Cc1ccc(C(C[N+](=O)[O-])c2c(C)[nH]n(-c3ccccc3)c2=O)cc1 (centres undefined) 12.3%, Cc1[nH]n(-c2ccccc2)c(=O)c1C(c1ccccc1C(=O)O)c1c(C)[nH]n(-c2ccccc2)c1=O -2.59%, Cc1[nH]n(-c2ccccc2)c(=O)c1C(C[N+](=O)[O-])c1ccc(F)cc1 (centres undefined) 1.46%, Cc1c(C(c2ccc(C(=O)O)cc2)c2c(C)n(C)n(-c3ccccc3)c2=O)c(=O)n(-c2ccccc2)n1C -3.92%, Cc1c(C(c2ccc([N+](=O)[O-])cc2)c2c(C)n(C)n(-c3ccccc3)c2=O)c(=O)n(-c2ccccc2)n1C -2.74%, Cc1[nH]n(-c2ccccc2)c(=O)c1N=Nc1ccccc1C(=O)N1CCOCC1 -1.82%, Cc1[nH]n(-c2ccccc2)c(=O)c1N=Nc1ccccc1O -2.22%, Cc1c(C(c2cccc(O)c2)c2c(C)n(C)n(-c3ccccc3)c2=O)c(=O)n(-c2ccccc2)n1C 0.66%, COC(=O)[C@@H]1C[C@@]2(O)[C@H](O)[C@H](O)[C@H](O)C[C@H]2N1Cc1cccc2ccccc12 -3.14%, Cc1nonc1CN(C)C(=O)CC1C(=O)NCCN1Cc1c(F)cccc1Cl (centres undefined) 0%, Cc1ccc(OCc2cc(C(=O)N3CCCC(O)C3)no2)cn1 (centres undefined) 3.18%, COc1ccc(-c2cc(C(F)(F)F)nc(NCc3cccs3)n2)cc1 -0.64%, Cc1csc(NC(=O)c2ccc(COc3ccccc3)o2)n1 -0.81%, COc1cccc(NC(=S)NC2CC3CCCC(C2)N3C2CCCC2)c1 (centres undefined) -6.24%, CCCCCN(C(=O)CCC(=O)OCc1cccc(C(F)(F)F)c1)c1c(N)n(CCCC)c(=O)[nH]c1=O -5.15%, O=c1c2cc([N+](=O)[O-])cc([N+](=O)[O-])c2[nH]n1-c1ccccc1 22.2%, Cc1[nH]n(-c2cccc([N+](=O)[O-])c2)c(=O)c1-c1ccccc1 -10.7%, Cc1[nH]n(-c2ccccc2)c(=O)c1N=Nc1cccc([N+](=O)[O-])c1 -3.97%, Cc1[nH][nH]c(=O)c1C(c1ccc(O)c([N+](=O)[O-])c1)c1c(C)[nH][nH]c1=O 5.19%, COc1ccc(-n2c3c(cc(C(=O)NC4CCSC4=O)c2=O)C(=O)CC(C)(C)C3)cc1 (centres undefined) 3.46%, CC1(C)CC(=O)C=C(c2ccc3ccccc3c2)C1 6.35%, CC1CCCN(CCC(=O)Nc2ccc3c(c2)CCC3)C1 (centres undefined) -0.41%
